# Results taken from publication PMC4336329 (PLoS ONE, 2015).
# Out of some 310,000 compounds screened, about 2,200 (0.71%) showed an effect of 50% or more. The effect is printed as a negative number. Many of the other results were omitted from the sample, so strong results are more common in it than they were.
# Molecular target: human ether-à-go-go-related gene (hERG) potassium channel (human, UniProt Q12809)
# Assay: primary screen, population patch clamp on CHO cells stably expressing hERG; higher = less effect of the substance
# Chain of human ether-à-go-go-related gene (hERG) potassium channel (Q12809 whole entry, looked up): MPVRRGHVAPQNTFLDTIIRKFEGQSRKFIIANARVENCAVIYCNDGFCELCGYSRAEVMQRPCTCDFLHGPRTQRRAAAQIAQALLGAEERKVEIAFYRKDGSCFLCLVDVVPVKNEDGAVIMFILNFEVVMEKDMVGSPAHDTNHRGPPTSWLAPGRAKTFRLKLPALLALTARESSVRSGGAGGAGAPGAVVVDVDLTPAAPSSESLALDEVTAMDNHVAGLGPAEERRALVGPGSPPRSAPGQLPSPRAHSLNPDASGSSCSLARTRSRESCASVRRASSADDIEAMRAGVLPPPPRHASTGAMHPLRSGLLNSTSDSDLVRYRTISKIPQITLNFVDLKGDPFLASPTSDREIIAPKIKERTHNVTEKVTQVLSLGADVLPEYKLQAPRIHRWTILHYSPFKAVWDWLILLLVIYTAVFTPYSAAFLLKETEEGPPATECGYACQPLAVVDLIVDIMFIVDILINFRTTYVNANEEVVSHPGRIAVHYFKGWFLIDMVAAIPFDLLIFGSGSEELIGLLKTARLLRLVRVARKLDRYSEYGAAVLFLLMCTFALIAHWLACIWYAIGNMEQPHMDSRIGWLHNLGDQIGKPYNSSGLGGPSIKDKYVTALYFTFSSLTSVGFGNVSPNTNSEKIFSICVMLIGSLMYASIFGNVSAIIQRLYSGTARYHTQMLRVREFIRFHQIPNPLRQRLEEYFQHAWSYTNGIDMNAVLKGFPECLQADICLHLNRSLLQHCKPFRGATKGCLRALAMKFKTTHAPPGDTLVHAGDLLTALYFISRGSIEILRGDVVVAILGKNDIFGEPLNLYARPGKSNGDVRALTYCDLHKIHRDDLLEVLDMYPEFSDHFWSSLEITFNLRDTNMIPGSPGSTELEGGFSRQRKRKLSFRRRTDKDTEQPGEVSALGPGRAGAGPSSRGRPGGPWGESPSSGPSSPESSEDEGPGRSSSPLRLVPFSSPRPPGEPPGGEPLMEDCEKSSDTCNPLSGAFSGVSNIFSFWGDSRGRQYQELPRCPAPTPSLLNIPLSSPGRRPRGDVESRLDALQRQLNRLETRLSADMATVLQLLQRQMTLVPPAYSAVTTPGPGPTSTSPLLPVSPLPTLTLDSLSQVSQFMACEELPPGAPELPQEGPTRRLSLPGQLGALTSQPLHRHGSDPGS
row,SMILES,"hERG current change (%, negative = inhibition) at 1uM [%]"
1,O=C(CCC(=O)c1cccs1)OCc1nc2ccccc2s1,12.6
2,O=C(COc1ccc(F)cc1)Nc1c(C(=O)N2CCC(N3CCCCC3)CC2)oc2ccccc12,-33.8
3,CN(C)S(=O)(=O)Oc1ccsc1C(=O)Nc1ccccc1Cl,5.7
4,c1ccc2oc(SCc3cn4ccccc4n3)nc2c1,-12.5
5,Cc1ccc(CNC(=O)COC(=O)c2ccc(S(=O)(=O)N(C)C)cc2)cc1,17.8
6,O=C(CSc1nnc(-c2ccco2)n1Cc1ccccc1)NC(=O)NCc1ccco1,-15.6
7,CCOC(=O)N1CCN(C(=O)CSCC(=O)Nc2nc(-c3ccc(C)cc3)cs2)CC1,1.87
8,CCOC(=O)CNC(=O)c1cc2c(=O)[nH]c3ccc(C)cc3c2s1,11.1
9,COCCN(C(=O)CSc1nc2ccccc2c(=O)n1CC(C)C)c1c(N)n(Cc2ccccc2)c(=O)[nH]c1=O,11.8
10,Cc1nn(CC(=O)N2CCOCC2)c(=O)c2nn(-c3ccccc3)c(C)c12,16.5
11,CC(=O)c1ccc(Nc2cc(C)nc3ccc(C)cc23)cc1,-53.2
12,Cc1oc(-c2ccc(Cl)cc2)nc1CN1CCCC(C(=O)NCc2cccnc2)C1 (stereo not shown),-43.6
13,CC(NC(=O)c1cccnc1)C(c1cccs1)N1CCN(C)CC1 (stereo not shown),8.63
14,Cc1ccc(N2C(=O)C(CN3CCOCC3)C2c2ccccc2)cc1 (stereo not shown),-1.12
15,Cc1ccc(S(=O)(=O)N(CC(O)CN(C)C)c2ccccc2)cc1.Cl (stereo not shown),-43.8
16,Cc1ccc(S(=O)(=O)N2CCN(c3nc(CN4CCCC4)nc4sc(C)c(C)c34)CC2)cc1,-48.8
17,COc1cc(C2SCCS2)cc(Br)c1Oc1ncccc1[N+](=O)[O-],10.3
18,O=C(CN1CCN(Cc2ccccc2)CC1)N=Nc1c(O)[nH]c2ccccc12,-37.6
19,COc1ccc(-c2cc(C)no2)cc1S(=O)(=O)N(C)c1cccc(C)c1,-62.5
20,CCOc1ccc(C(=O)N2CCC(C(=O)c3ccc4c(c3)OCCO4)CC2)cc1,-61.5

row,SMILES,"hERG current change (%, negative = inhibition) at 1uM [%]"
1,Cc1ccc(C(=O)c2c3ccc(C(F)(F)F)cc3[n+]([O-])n2CCCC(N)=O)cc1,-39
2,Cc1ccc(OCCN(C)C(=O)c2cc(COc3ccc(F)cc3F)on2)cc1,-0.323
3,CCCCN(CC)CCCNC(=O)c1cn(C)c2ccc(S(=O)(=O)N(C)C3CCCCC3)cc2c1=O,-66.6
4,O=C(c1ccccc1)c1ccc(NCCCn2ccnc2)c([N+](=O)[O-])c1,-65.4
5,COc1ccc2[nH]cc(CCNC(=O)CCC3CCCCC3)c2c1,1.77
6,COc1cccc(C(=O)N2CCN(C(=O)COc3ccc4ccccc4c3)CC2)c1,-3.85
7,COc1cccc(C(=O)C2CCCN(Cc3cccn3-c3cccnc3)C2)c1 (stereo not shown),-6.89
8,Cc1c(C(=O)N2CCN(c3ccc(F)cc3)CC2)sc2nc(-c3ccccc3)cn12,-2.42
9,CCN(CC)CCSc1nnc2c3cc(F)ccc3n(Cc3ccccc3)c2n1,-53.8
10,COc1ccc(C(=O)Nc2ccc(NC(C)=O)cc2)cc1S(=O)(=O)N1CCCC1,16.9
11,O=C(Nc1ccccc1)N(CCCN1CCOCC1)Cc1cccs1,-29.2
12,COCCn1nnnc1C(c1ccccn1)N1CCN(c2cc(C)ccc2C)CC1.Cl (stereo not shown),9.25
13,O=C(N/N=C/c1ccc(-c2cccc([N+](=O)[O-])c2)o1)[C@H]1C[C@@H]1c1ccccc1,3.49
14,COc1cccc(-n2c(Cc3cc(=O)[nH]c(=O)[nH]3)nnc2SC(C)C)c1,2.56
15,Cc1cccc(NC(=O)CN2CCN(C(=O)C(C)Oc3ccc(C#N)cc3)CC2)c1C (stereo not shown),-54.7
16,Cc1ccc(-n2c(O)c(C=Nc3ccc(S(=O)(=O)Nc4ncccn4)cc3)c3ccccc3c2=O)cc1C,-2.78
17,CC1CC(C)CN(CC(=O)c2cccs2)C1 (stereo not shown),-7.65
18,N#Cc1ccc(C(=O)Nc2cc(-c3ccccc3)nn2-c2ccccc2)cc1,0.56
19,COc1ccc(CCN(C)CC(O)c2ccccc2)cc1OC.O=C(O)C(=O)O (stereo not shown),1.76
20,N=c1c(C(=O)NC2CCCCC2)cc2c(=O)n3ccccc3nc2n1Cc1cccnc1,-50.6

row,SMILES,"hERG current change (%, negative = inhibition) at 1uM [%]"
1,Cc1ccc(CN2CCN(CCCc3ccccc3)CC2CCO)cc1 (stereo not shown),-68.7
2,CC(C)(O)C#Cc1ccc(C(=O)NCc2ccccc2)s1,-2.9
3,CCOC(=O)c1sc2nc[nH]c(=O)c2c1C,12.6
4,CC(C)OC(=O)c1ccc(NC(=O)c2ccco2)cc1,6.19
5,O=C(O)C(O)C(O)C(=O)O.O=C(c1ccc(F)cc1)C1CCN(CCn2c(=O)[nH]c3ccccc3c2=O)CC1,-9.52
6,CC(C)=CCc1c(O)cc2c(c1O)C(=O)CC(c1ccccc1)O2 (stereo not shown),12.9
7,CCC(=O)NC1CC2CCCC(C1)N2Cc1ccc(C)cc1 (stereo not shown),-11.9
8,C/C(=N\O)c1ccc2c(c1)OCCO2,12.6
9,CCc1ccc(-n2nc3cc(C)c(N)cc3n2)cc1,13.3
10,Nc1cccc2c1C(=O)N(C(=O)c1cccc(S(=O)(=O)N3CCCC3)c1)C2=O,12.5
11,CCCC1CC(C)(c2csc(Nc3ccc(OCC)cc3)n2)OC1=O (stereo not shown),-0.99
12,CCC(=O)c1ccccc1OCCN1CCN(Cc2ccccc2)CC1.O=C(O)C(=O)O,-21.9
13,CCN(CCCC(=O)c1ccc(F)cc1)CCc1ccccc1.Cl,-86.5
14,CC1(C)Cc2c(cnn2-c2ccc(F)cc2)C(NC(=O)CCn2cncn2)C1 (stereo not shown),-40.7
15,Cc1cc(NCCN2CCOCC2)c2ccc3ccccc3c2n1,-58.3
16,Cc1c(O)ccc2c(CN3CCN(C/C=C/c4ccccc4)CC3)cc(=O)oc12,-36.2
17,COc1ccc(C(=O)N/C(=C\c2ccco2)C(=O)NCCCn2ccnc2)cc1,-0.883
18,COc1cccc(CN2CCCC(C(=O)c3ccccc3SC)C2)c1O (stereo not shown),-76.9
